A short description of assay [1]: binders of probe aFSTL3 on microarray, primary screen, stem cell growth factor project, biochemical, small-molecule microarray, fluorescence 635/667 (AID 1064).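 Further: measures binding of the biotinylated anti-FSTL3 antibody to printed compounds.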 The following applies: higher = more signal; small-molecule microarray, probe aFSTL3, fluorescence unless noted.
The nature of assay [2]: binders from COS7 lysate, DM2A8 probe, primary screen, torsin A project, cell lysate, small-molecule microarray, fluorescence 635/667 (AID 1065). To be noted: higher = more signal; small-molecule microarray, COS7 cell lysate, probe DM2A8, fluorescence, COS7 lysate expressing mutant human TOR1A unless noted.
Assay [3] is described as follows: binders of probe aFGF2 on microarray, primary screen, stem cell growth factor project, biochemical, small-molecule microarray, fluorescence 635/667 (AID 1067).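 Further: measures binding of biotinylated aFGF2 protein to printed compounds on slides; z-score merges feature fluorescence and signal-to-noise across triplicate slides.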 To be noted: higher = more signal; small-molecule microarray, probe aFGF2, fluorescence unless noted.
Assay [4] is described as follows: binders of probe aFGF10 on microarray, primary screen, stem cell growth factor project, biochemical, small-molecule microarray, fluorescence 635/667 (AID 1071).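 Further: score merges 667 nm spot intensity and signal to noise from triplicate slides.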 The following applies: higher = more signal; small-molecule microarray, probe aFGF10, fluorescence unless noted.
The target in assay [5] is Neurogenic locus notch homolog protein 2 (Homo sapiens) (UniProt Q04721). Briefly: Notch2 binders on small-molecule microarrays, primary screen, biochemical, small-molecule microarray, 635 nm fluorescence, stem cell growth factors (AID 1073). The following applies: Notch2 binding, higher = more signal.
Assay [6] addresses Pro-neuregulin-1, membrane-bound isoform (Homo sapiens) (UniProt Q02297). Nature of the assay: NRG1 binders on small-molecule microarrays, primary screen, psychiatric disease protein project, biochemical, small-molecule microarray, fluorescence 635/667 (AID 1075).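 Further: score combines 667 nm spot fluorescence with signal to noise.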 To be noted: NRG1 binding, 635 nm fluorescence, higher = more signal.
For assay [7], the system named is Neuregulin-1 EGF-like domain. Briefly: binders of neuregulin-1 EGF-like domain, primary screen, biochemical, small-molecule microarray, 635 nm fluorescence (AID 1081).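 Further: binding of the protein to compounds printed on small-molecule microarray slides.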 To be noted: small-molecule microarray binding, higher = more signal.
Assay [8] in a line: FRG1 promoter luciferase signal modulators, primary screen, FRG1 inhibition for FSHD, cell-based, C2C12 myotubes, firefly/Renilla luciferase, luminescence (AID 1084). To be noted: higher = more signal, called active from +8 up or from −8 down unless noted.
A short description of assay [9]: binders of probe aFST on microarray, primary screen, stem cell growth factor project, biochemical, small-molecule microarray, fluorescence 635/667 (AID 1086).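 Further: score merges 667 nm fluorescence with signal-to-noise of each printed compound spot.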 The following applies: higher = more signal.
Assay [10] in a line: binders of probe aHhip on microarray, primary screen, stem cell growth factor project, biochemical, small-molecule microarray, fluorescence 635/667 (AID 1087).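 Further: score merges spot fluorescence at 667nm with spot signal to noise ratio.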 The following applies: higher = more signal.
Assay [11] deals with PRMT1 (protein arginine N-methyltransferase 1). Briefly: PRMT1 binders on small-molecule microarrays, primary screen, biochemical, small-molecule microarray, 635 nm fluorescence (AID 1088).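 Further: binding of Prmt1 protein to compounds spotted on small-molecule microarray slides.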 To be noted: small-molecule microarray binding, higher = more signal.
A short description of assay [12]: yeast growth modulation, basal conditions, primary screen, YJM789 clinical isolate, OD600, 24 h (AID 1089).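 Further: growth of clinical yeast isolate S. cerevisiae YJM 789 seeded 1000 cells per well; test concentration not given here.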 The following applies: S. cerevisiae YJM789 growth; higher = more signal, called active from +8 up or from −8 down unless noted.
A short description of assay [13]: fission yeast growth modulation, primary screen, strain 972, OD600, 24 h, no modulator (AID 1090).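 Further: basal condition with compound alone and no growth modifier present; test concentration not given here.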 The following applies: S. pombe 972 growth; higher = more signal, called active from +8 up or from −8 down unless noted.
The nature of assay [14]: S. cerevisiae growth modulation with rapamycin, primary screen, strain BY4716, OD600, 96 h (AID 1091). Further: test concentration not given here. The following applies: higher = more signal, called active from +8 up or from −8 down unless noted.
The target of assay [15] is Torsin-1A-interacting protein 2 (Homo sapiens) (UniProt Q8NFQ8). Nature of the assay: LULL1 binders on small-molecule microarray, primary screen, cell lysate, human LULL1 lysate, 635/667 nm fluorescence (AID 1092).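 Further: probe is lysate of COS7 cells overexpressing human LULL1; score merges per-feature 667 nm fluorescence with signal-to-noise.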 To be noted: hLULL1 lysate binding, 635 nm fluorescence, higher = more signal.
Chain of Torsin-1A-interacting protein 2 (Homo sapiens) (Q8NFQ8 whole entry, looked up): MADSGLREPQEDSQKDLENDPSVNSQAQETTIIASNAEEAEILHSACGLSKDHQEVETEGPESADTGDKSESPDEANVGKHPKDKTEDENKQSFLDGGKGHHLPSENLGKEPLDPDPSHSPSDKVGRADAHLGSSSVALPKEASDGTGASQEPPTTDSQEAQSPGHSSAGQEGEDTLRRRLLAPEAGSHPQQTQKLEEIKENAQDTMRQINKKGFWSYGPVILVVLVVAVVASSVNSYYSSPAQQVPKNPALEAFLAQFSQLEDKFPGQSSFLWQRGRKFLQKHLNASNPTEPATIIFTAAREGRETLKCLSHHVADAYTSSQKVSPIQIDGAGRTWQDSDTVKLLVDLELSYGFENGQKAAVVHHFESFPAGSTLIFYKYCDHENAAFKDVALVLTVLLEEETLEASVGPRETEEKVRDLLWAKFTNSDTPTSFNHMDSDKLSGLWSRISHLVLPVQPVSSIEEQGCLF
Assay [16] can be described thus: E. coli growth modulation, two-sided OD650, primary screen, E. coli filamentation project, strain DRC41, 24 h (AID 1093).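 Further: MC1000 strain lacking acrAB efflux and sulA so SOS filamentation is blocked; test concentration not given here.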 To be noted: OD650, 24 h; higher = more signal, called active from +8 up or from −8 down unless noted.
Assay [17] in a line: small-molecule microarray binders of probe aLefty2, primary screen, biochemical, biotinylated probe, 635/667 nm fluorescence (AID 1094).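 Further: score merges spot fluorescence near 667 nm with spot signal-to-noise ratio.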 To be noted: higher = more signal; small-molecule microarray, probe aLefty2, fluorescence unless noted.
The subject of assay [18] is Noggin (protein binding on small-molecule microarray). Briefly: Noggin binders on small-molecule microarray, primary screen, biochemical, 635/667 nm fluorescence (AID 1095).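 Further: score merges 667 nm feature fluorescence with signal to noise over triplicate slides.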 To be noted: 635 nm fluorescence, higher = more signal.
The target in assay [19] is Neurogenic locus notch homolog protein 3 (Homo sapiens) (UniProt Q9UM47). Briefly: NOTCH3 binders on small-molecule microarray, primary screen, biochemical, 635/667 nm fluorescence (AID 1096). To be noted: NOTCH3 binding, 635 nm fluorescence, higher = more signal.
Chain of Neurogenic locus notch homolog protein 3 (Homo sapiens) (Q9UM47 whole entry, looked up): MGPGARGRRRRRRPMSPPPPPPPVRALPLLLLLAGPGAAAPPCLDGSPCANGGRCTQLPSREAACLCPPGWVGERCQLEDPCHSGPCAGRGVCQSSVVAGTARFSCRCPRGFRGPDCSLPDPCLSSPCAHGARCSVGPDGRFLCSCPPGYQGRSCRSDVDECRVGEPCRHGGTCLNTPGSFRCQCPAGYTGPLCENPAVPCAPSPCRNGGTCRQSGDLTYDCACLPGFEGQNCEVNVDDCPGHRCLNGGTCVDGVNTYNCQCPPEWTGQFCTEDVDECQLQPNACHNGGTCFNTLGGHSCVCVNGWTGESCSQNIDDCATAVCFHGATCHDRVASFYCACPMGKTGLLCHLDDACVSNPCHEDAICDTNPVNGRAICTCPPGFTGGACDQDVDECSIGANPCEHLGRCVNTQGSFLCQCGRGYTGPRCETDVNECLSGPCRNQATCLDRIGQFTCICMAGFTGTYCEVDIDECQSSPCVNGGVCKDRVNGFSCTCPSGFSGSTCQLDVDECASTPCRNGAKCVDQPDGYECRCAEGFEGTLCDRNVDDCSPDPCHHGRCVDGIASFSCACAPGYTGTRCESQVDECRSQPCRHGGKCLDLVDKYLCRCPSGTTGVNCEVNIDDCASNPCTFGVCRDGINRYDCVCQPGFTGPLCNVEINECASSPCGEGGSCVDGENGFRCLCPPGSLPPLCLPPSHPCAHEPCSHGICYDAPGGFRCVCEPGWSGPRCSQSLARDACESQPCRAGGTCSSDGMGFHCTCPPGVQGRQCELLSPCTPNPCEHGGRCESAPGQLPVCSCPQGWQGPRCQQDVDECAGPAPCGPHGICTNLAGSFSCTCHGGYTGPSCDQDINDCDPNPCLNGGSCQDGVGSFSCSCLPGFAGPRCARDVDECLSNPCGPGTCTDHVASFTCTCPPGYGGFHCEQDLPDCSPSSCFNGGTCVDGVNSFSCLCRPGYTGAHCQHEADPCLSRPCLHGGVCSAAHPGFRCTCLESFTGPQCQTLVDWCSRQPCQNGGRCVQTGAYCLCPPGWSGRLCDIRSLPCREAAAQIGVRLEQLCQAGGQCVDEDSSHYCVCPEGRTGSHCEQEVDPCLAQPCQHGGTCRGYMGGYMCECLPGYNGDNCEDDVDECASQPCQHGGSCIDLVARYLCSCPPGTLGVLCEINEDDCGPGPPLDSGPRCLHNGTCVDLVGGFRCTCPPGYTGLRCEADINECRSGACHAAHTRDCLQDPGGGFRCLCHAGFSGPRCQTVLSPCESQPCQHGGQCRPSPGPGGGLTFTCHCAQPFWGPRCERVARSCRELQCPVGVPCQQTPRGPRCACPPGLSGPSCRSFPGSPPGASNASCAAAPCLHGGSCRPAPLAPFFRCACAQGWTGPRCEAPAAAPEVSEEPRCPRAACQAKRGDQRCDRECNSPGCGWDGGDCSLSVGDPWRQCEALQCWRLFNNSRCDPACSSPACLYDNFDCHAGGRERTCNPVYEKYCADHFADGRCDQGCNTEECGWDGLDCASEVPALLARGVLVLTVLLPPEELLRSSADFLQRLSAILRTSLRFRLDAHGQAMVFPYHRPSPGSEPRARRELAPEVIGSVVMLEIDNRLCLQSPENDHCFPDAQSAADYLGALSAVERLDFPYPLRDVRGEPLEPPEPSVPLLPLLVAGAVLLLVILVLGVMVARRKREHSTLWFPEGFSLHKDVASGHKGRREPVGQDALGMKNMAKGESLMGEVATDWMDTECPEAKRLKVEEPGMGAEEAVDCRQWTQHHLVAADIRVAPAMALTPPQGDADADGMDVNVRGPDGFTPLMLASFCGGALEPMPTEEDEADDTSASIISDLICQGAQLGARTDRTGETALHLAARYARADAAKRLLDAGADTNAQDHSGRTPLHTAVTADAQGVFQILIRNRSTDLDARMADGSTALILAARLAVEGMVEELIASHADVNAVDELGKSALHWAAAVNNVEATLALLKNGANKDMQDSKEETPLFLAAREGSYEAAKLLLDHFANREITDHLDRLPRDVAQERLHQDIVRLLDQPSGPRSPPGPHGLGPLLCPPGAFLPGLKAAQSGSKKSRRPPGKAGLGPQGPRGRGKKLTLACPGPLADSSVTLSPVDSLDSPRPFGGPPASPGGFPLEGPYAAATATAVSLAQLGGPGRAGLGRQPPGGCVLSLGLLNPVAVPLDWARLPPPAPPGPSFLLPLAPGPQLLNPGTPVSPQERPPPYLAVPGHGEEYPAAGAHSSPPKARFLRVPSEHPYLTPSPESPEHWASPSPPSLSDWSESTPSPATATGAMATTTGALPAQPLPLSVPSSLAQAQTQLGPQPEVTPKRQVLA
A short description of assay [20]: small-molecule microarray binders of probe aEGFR, primary screen, biochemical, biotinylated probe, 635/667 nm fluorescence (AID 1097).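 Further: probe is a biotinylated anti-EGFR antibody binding compounds printed on slides; score combines fluorescence near 667 nm and signal to noise of each spot.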 The following applies: higher = more signal; small-molecule microarray, probe aEGFR, fluorescence unless noted.

Calls of active or inactive are those of the source.

Chain of Pro-neuregulin-1, membrane-bound isoform (Homo sapiens) (Q02297 whole entry, looked up, the tested form may be a part, canonical isoform): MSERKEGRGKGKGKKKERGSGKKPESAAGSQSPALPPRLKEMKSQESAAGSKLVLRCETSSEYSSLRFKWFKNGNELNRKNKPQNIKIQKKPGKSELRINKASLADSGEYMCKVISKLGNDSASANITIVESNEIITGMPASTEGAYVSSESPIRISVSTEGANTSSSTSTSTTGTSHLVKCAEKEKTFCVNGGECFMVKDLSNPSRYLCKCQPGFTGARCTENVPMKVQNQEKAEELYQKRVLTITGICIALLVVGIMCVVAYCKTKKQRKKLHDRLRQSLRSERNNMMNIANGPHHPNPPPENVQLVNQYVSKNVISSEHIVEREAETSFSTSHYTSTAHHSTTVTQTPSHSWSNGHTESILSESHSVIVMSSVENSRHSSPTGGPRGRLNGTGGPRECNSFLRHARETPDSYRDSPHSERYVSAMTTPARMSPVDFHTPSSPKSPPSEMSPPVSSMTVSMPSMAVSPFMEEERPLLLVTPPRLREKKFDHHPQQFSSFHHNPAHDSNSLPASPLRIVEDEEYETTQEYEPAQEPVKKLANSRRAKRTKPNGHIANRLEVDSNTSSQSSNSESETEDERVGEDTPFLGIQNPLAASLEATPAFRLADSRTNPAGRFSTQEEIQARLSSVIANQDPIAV

In the case of `COC(=O)[C@@]1(Cc2ccc(F)cc2)[C@H]2c3cc(C(=O)N(C)C)[nH]c3C[C@H]2CN1C(=O)c1ccccc1`, the composite z-score is 0.0665 [setting not given] in assay [1]; -0.441 [setting not given] in assay [2]; -0.162 [setting not given] in assay [3]; 0.203 [setting not given] in assay [4]; 1.35 in assay [5]; 0.986 in assay [6]. Further, the composite z-score in assay [7] was 1.06; in assay [9], 0.656; in assay [10] it was -0.236; in assay [11] it was -0.128; in [15] it was 3.23; in assay [17], 0.153 [setting not given]. Further, the composite z-score in [18] is -0.512; in assay [19] it was -0.388; in assay [20], -0.0573 [setting not given]. In addition, the z-score was 0.832 [setting not given] (inactive) in assay [8]; 0.531 [setting not given] (inactive) in assay [12]; 0.0211 [setting not given] (inactive) in [13]; 0.229 [setting not given] (inactive) in [14]; -0.152 [setting not given] (inactive) in assay [16].
Take `c1ccc(-c2cc3c(nc2-c2ccccc2)CCNC3)cc1`: the composite z-score was 0.0329 in assay [1]; -0.112 in assay [2]; -0.0494 in [3]; -0.296 in assay [4]; -0.634 in assay [5]; -0.0361 in assay [6]. Moreover, the composite z-score in [7] is -0.969; in assay [9] it was 0.0294; in assay [10], -0.374; in [11], -0.93; in assay [15], -0.908; in assay [17], -0.0831. For the same compound, the results for the composite z-score in assay [18], in [19] and in [20] were 0.297, -0.73 and -0.238, respectively. For the same compound, the z-score in assay [8] was -0.148 (inactive); in assay [12], 0.52 (inactive); in assay [13] it was 0.538 (inactive); in assay [14], 2.17 (inactive); in assay [16] it was -0.0201 (inactive).
In the case of `CN1CCc2nc(CO)c(CO)cc2C1`, the composite z-score in assay [1] was -0.304; in [2] it was 0.267; in assay [3] it was -0.0982; in assay [4], 0.401; in [5], 0.528; in assay [6], 0.0016. Further, the composite z-score was 0.611 in assay [7]; 0.242 in assay [9]; 0.0881 in assay [10]; -0.121 in assay [11]; 0.277 in assay [15]; -0.0912 in [17]. For the same compound, the composite z-score in assay [18] came out at 0.543; in assay [19], 0.765; in assay [20] it was 0.0668. The z-score in assay [8] is 0.294 (inactive); in assay [12] it was 0.909 (inactive); in [13], 0.772 (inactive); in assay [14], 1.47 (inactive); in assay [16] it was 0.077 (inactive).
Turning to `CCCc1cc2c(n1Cc1ccco1)C(C)C1CN(C(=O)c3ccccc3)C(C)(C(=O)OC)C21` (stereo not given), the composite z-score in [1] came to 1.03; in assay [2] it was 1.05; in assay [3] it was 0.13; in assay [4] it was 0.657; in assay [5] it was 1.66; in assay [6], 1.35. For the same compound, the composite z-score in assay [7] turned out to be 1.09; in assay [9], 0.802; in assay [10], 1.05; in assay [11], 0.254; in assay [15], 2.03; in assay [17] it was 0.849. Besides, the composite z-score in assay [18] amounted to 0.025; in [19], 1.09; in [20], 0.337. Besides, the z-score in assay [8] is 0.301 (inactive); in assay [12] it was -0.0941 (inactive); in assay [13], -0.154 (inactive); in assay [14], 0.444 (inactive); in [16] it was -0.773 (inactive).
In the case of `CCCc1cc2c(n1CCO)C(C)C1CN(C(=O)c3ccccc3)C(C)(C(=O)OC)C21` (stereo not given), the composite z-score worked out at 1.44 in assay [1]; 1.73 in assay [2]; 0.374 in assay [3]; 0.0514 in [4]; 1.66 in [5]; 1.21 in assay [6]. Further, the composite z-score in assay [7] was 1.14; in assay [9], 1.44; in assay [10], 0.593; in assay [11] it was -0.147; in [15], 2.94; in assay [17], 0.851. Also, the composite z-score in assay [18] was -0.562; in [19], 0.386; in [20] it was 0.427. Further, the z-score in assay [8] is 2.02 (inactive); in assay [12], -0.28 (inactive); in assay [13], 1.08 (inactive); in assay [14], 0.158 (inactive); in [16], -0.0807 (inactive).

The record behind these values is PubChem BioAssay.
